Assay results as given in ChEMBL document CHEMBL3988442, “University of Dundee, Small-Polar-MMV Screening Library” (2021).
The campaign covered roughly 48,000 compounds. About 13,000 (27%) showed an effect of 50% or more. The list shows a part of the results.

test system: Wolbachia pipientis; experiment: Anti-Wolbachia Cell-Based Screen; format: functional; set-up: scale not given: in the data most compounds retested in dose-response had high values; details: 5 µM

Compared with CNC(=O)C1CCN(Cc2nc(-c3ccc(SC)cc3)oc2C)C1 (stereo not given), Cc1cccnc1NC(=O)C1CCCN(c2cccc(C(F)(F)F)n2)C1 (stereo not given) is higher in “Percent Effect” value: 1.342% for the first, 9.755% for the second.

Compared with CC(C)Nc1nc2c(c(NC3CC3)n1)CN(C(=O)c1ccsc1)CC2, CC(C)Nc1nc2c(c(NC3CC3)n1)CN(C(=O)c1ccnnc1)CC2 is higher in “Percent Effect” value: 4.633% for the first, 10.08% for the second.

Compared with CNc1nc2c(c(C(=O)N3CCCC3)n1)CN(C(=O)CCSC)CC2, CCN(C)CC(=O)N1CCc2nc(NC)nc(C(=O)N3CCCC3)c2C1 is lower in “Percent Effect” value: 109.5% for the first, 92.7% for the second.

Compared with CCc1nc(CN2CCCN(C(=O)CCSC)CC2)cs1, Cc1csc(N2CCCN(C(=O)c3cccs3)CC2)n1 is higher in “Percent Effect” value: -7.739% for the first, 5.258% for the second.

First: COC(=O)CCC(=O)N1CCc2nc(C(=O)N3CCCCC3)sc2CC1
Second: CCCOCC(=O)N1CCc2nc(NC)nc(C(=O)N3CCCC3)c2C1
The “Percent Effect” value of the first is lower: -23.17% for the first, 106.3% for the second.

Compared with CCCOCC(=O)N1CCCC(c2nnc(CN3CCCCC3)n2C)C1 (stereo not given), CNc1nc2c(c(C(=O)N3CCCC3)n1)CN(C(=O)C1CCCC1)CC2 is higher in “Percent Effect” value: -4.962% for the first, 99.86% for the second.

First: CCC(OC)C(=O)N1CCc2nc(NC)nc(C(=O)N3CCCC3)c2C1 (stereo not given)
Second: CNc1nc2c(c(C(=O)N3CCCC3)n1)CN(C(=O)c1cccs1)CC2
The “Percent Effect” value of the first is lower: 0.1298% for the first, 93.6% for the second.

Going from CCN(C)c1ncnc2c1CCN(C(=O)N1CCCC1)CC2.O=C(O)C(F)(F)F to Cc1nc(N2CCCC2)nc2c1CCN(C(=O)CN(C)C)CC2.O=C(O)C(F)(F)F, the “Percent Effect” value falls from -2.138% to -8.605%.

First: O=C(c1cccs1)N1CCN(C(=O)c2ncoc2-c2ccco2)CC1
Second: CN(C)C(=O)CN1CCN(C(=O)C2CSc3ccccc3O2)CC1 (stereo not given)
The “Percent Effect” value of the first is higher: -2.664% for the first, -6.188% for the second.

Compared with Cc1oncc1C(=O)N1CCCc2c(C#N)nn(C)c2C1, Cc1ccn2ncc(C(=O)N3CCCC(c4noc(C)n4)C3)c2n1 (stereo not given) is lower in “Percent Effect” value: 10.9% for the first, 1.825% for the second.

Compared with Cc1cccc(C(=O)NCCS(=O)(=O)Cc2ccccc2)c1, O=C(NCC[S+]([O-])Cc1ccccc1)c1ccc2[nH]c(=O)[nH]c2c1 (stereo not given) is higher in “Percent Effect” value: -4.406% for the first, 105% for the second.

Going from O=C(NCCCO)Nc1cccc(C[S+]([O-])Cc2ccccc2)c1 (stereo not given) to O=C(NCC(O)Cc1ccccc1)c1ccc2[nH]c(=O)[nH]c2c1 (stereo not given), the “Percent Effect” value rises from -4.621% to 124%.

Going from Cc1nn(C)c(C)c1OCC(=O)NCC(O)Cc1ccccc1 (stereo not given) to O=C(NCC(O)c1ccc(F)cc1F)c1ccccc1 (stereo not given), the “Percent Effect” value rises from -7.018% to 4.07%.

Compared with CSC(C)(C)CNC(=O)NCC[S+]([O-])c1ccccc1 (stereo not given), O=C(NCC[S+]([O-])c1ccccc1)NCC(F)(F)F (stereo not given) is lower in “Percent Effect” value: 5.192% for the first, -2.779% for the second.

Going from O=C(NCC[S+]([O-])c1ccccc1)c1ccc2[nH]c(=O)[nH]c2c1 (stereo not given) to CN(C)C(=O)CN1CCC2(CC1)CC(=O)c1c(ccc3ccccc13)O2, the “Percent Effect” value rises from 103.1% to 104.8%.

Going from CCOCCNS(=O)(=O)c1cc(C)c2nc(O)cc(C)c2c1 to CCOCCNCc1cc(O)c2cc(C)ccc2n1, the “Percent Effect” value falls from 93.93% to -3.741%.

First: CCOCCCNc1nc(CS(=O)(=O)c2ccccc2)cs1
Second: CCOC(=O)CN1CCC2(CC1)CC(=O)c1ccc3ccccc3c1O2
The “Percent Effect” value of the first is lower: -0.3734% for the first, 117.9% for the second.

First: Cc1ccccc1CN1C[C@@H]2OCC(=O)N(CC(N)=O)[C@@H]2C1
Second: NC(=O)CN1CCC2(CC1)CC(=O)c1ccc3ccccc3c1O2
The “Percent Effect” value of the first is lower: -9.838% for the first, 103.8% for the second.

Compared with CN1CC(c2ccccc2)CC2(CCN(CC(=O)N(C)C)CC2)C1 (stereo not given), CN(C)C(=O)CN1CCC2(CC1)COC2 is lower in “Percent Effect” value: -1.357% for the first, -28.68% for the second.

Going from CN(C)C(=O)CN1CCC2(CC1)CC(=O)c1ccc3ccccc3c1O2 to CN(C)C(=O)CN1CCCN(CC2CCOc3ccccc3C2)CC1 (stereo not given), the “Percent Effect” value falls from 109.8% to -6.111%.

Going from NC(=O)CN1CCCC(C(=O)N2CCC(O)(c3ccccc3)CC2)C1 (stereo not given) to O=C1OC2(CCN(C3CCCOC3)CC2)CN1CCc1ccccc1 (stereo not given), the “Percent Effect” value rises from -6.911% to 0.1893%.

First: CCOc1cccc(CNC(=O)CN2CCC3(CCOC3)C2)c1 (stereo not given)
Second: CCOC(=O)CN1CCC2(CC1)CC(NC(=O)c1ccccn1)CO2 (stereo not given)
The “Percent Effect” value of the first is lower: -4.928% for the first, -1.011% for the second.

Going from CC(C)Nc1cc(N2CCCC3(CN(C)C(=O)O3)C2)ncn1 (stereo not given) to CC(NS(=O)(=O)CC1(C#N)CCCC1)c1cccc(-n2cccn2)c1 (stereo not given), the “Percent Effect” value falls from -4.728% to -9.973%.

Compared with CCn1cc(CN(C)C(=O)C(c2ccccc2C)N(C)C)cn1 (stereo not given), O=C(CCCn1cncn1)N1CCCC1c1nc(-c2ccccc2)no1 (stereo not given) is higher in “Percent Effect” value: 1.037% for the first, 16.9% for the second.

Going from Cc1ccc2[nH]c(CO[C@H]3CN(C(=O)C4CC4)C[C@H]3F)nc2c1 to COc1ccc(C)cc1CN(Cc1nc(C)c(C)o1)C1CCN(C)C1 (stereo not given), the “Percent Effect” value falls from -10.96% to -12.97%.

First: CSCC(=O)N1CCCC1c1noc(C2CC2)n1 (stereo not given)
Second: O=C(CCn1cncn1)N1CCCC1c1noc(C2CC2)n1 (stereo not given)
The “Percent Effect” value of the first is lower: 7.079% for the first, 89.8% for the second.

Compared with O=C(CCCn1cncn1)N1CCCC1c1noc(C2CC2)n1 (stereo not given), CN1CCN(C(=O)CC2CCN(CCc3ccccn3)CC2)CC1 is lower in “Percent Effect” value: 94.63% for the first, -2.122% for the second.

Compared with OCC(O)CSCc1cn(-c2ccc(Cl)cc2)nn1 (stereo not given), CC(C)Cc1cc(CC2(NCc3ccccc3Cl)COC2)no1 is lower in “Percent Effect” value: -1.714% for the first, -7.466% for the second.

Going from c1ccc(CCN2CCN(C3CCOC4(CCOCC4)C3)CC2)nc1 (stereo not given) to c1ccc(CN2CCN(C3CCOC4(CCOCC4)C3)CC2)nc1 (stereo not given), the “Percent Effect” value rises from 69.95% to 115.7%.

Going from O=C(NC1COC2(CCN(Cc3ccccn3)CC2)C1)c1ccccn1.O=C(O)C(F)(F)F (stereo not given) to O=C(O)C(F)(F)F.c1ccc(OC2COC3(CCN(Cc4ccccn4)CC3)C2)cc1 (stereo not given), the “Percent Effect” value falls from -3.603% to -3.872%.

Compared with O=C1NC2(CCN(CCc3ccccc3)CC2)CC1c1ccccc1 (stereo not given), c1ccc(CCN2CCN(C3CCOC4(CCOCC4)C3)CC2)cc1 (stereo not given) is higher in “Percent Effect” value: -3.919% for the first, 96.21% for the second.

Going from COC(=O)C(O)C1CCN(CCc2ccccn2)CC1 (stereo not given) to COc1cc(C)c(C(C)Nc2ncc(C(N)=O)cc2Cl)cc1OC (stereo not given), the “Percent Effect” value falls from -11.11% to -11.51%.

With Cc1nn(C)c2nc(N(CCN(C)C)CC3CCCO3)sc12 (stereo not given) the “Percent Effect” value was 2.651%.
